Source: PubChem BioAssay
COUP-TFII inh = blocks human COUP-TFII nuclear receptor; P24468; HEK293T NGFI-A luciferase reporter, luminescence; inhibition, % at 8.6 µM; 370,000 tested, 0.7% active; AID 686940;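 active = inhibition above a per-plate cutoff, mean inhibition of test wells between control levels plus 3 SD, cut at about 38% in these data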;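 note: cells cotransfected with COUP-TFII expression vector driving the NGFI-A reporter; 0% = median of COUP-TF2 test wells and 100% = reporter-only cells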
Gli-Sufu antag = Gli-Sufu pathway antagonism; Sufu-KO-LIGHT fibroblasts, Gli luciferase reporter luminescence; inhibition, % at 5 µM; 340,000 tested, 0.74% active; AID 588413;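 active = inhibition above about 55%, limit read from the data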;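 note: 0% = DMSO-treated cells and 100% = wells with medium but no cells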
697 NFkB inh = lowers PMA/ionomycin-induced NF-kB signal in 697 B cells | 330,000 tested, 0.33% active | inhibition, % at 4 µM | 697 B-cell NF-kB luciferase reporter, 16 h; in the data active = inhibition above about 35%
GalR3 antag = blocks the human galanin receptor 3; inhibition, % at 3 µM; O60755; 360,000 tested, 0.44% active; HEK293 GalR3-CNG cAMP membrane potential fluorescence; galR3 body fused to GalR1 C-terminus;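 active = inhibition above the screen-wide average plus 3 SD, cut at about 13% in these data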;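 note: forskolin and galanin both at EC90 stimulate the cells; cAMP rise reported by CNG channel membrane potential dye signal; 0% = forskolin plus galanin with DMSO and 100% = forskolin alone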
Target sequence (O60755 1-299 limits assumed): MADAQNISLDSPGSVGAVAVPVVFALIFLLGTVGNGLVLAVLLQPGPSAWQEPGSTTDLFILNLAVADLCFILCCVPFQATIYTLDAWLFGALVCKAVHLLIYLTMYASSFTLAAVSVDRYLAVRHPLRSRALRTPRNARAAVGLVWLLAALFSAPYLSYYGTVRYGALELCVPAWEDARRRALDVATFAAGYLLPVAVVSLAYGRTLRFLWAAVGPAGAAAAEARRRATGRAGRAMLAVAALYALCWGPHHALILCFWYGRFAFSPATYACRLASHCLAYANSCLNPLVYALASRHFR
Jurkat NFkB inh = lowers PMA/ionomycin-induced NF-kB signal in Jurkat cells | inhibition, % at 4 µM | AID 435003 | PMA/ionomycin-induced NF-kB luciferase reporter, luminescence | 330,000 tested, 0.53% active; in the data active = inhibition above about 50%
Gli antag conf = Gli-SUFU antagonism confirmation, single concentration | shares compounds with Gli-Sufu antag | Sufu-KO-LIGHT cells, Gli luciferase reporter, luminescence | inhibition, % at 5 µM | 2,500 tested, 40% active | AID 602428;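 active = mean inhibition at 5 µM reaching about 45%, limit read from the data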;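 note: plate controls were DMSO-treated cells for no effect and wells lacking cells for full effect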
Gli cytotox = cytotoxic in Gli-SUFU antagonist counter-screen | 2,500 tested, 32% active | shares compounds with Gli-Sufu antag | AID 651994 | cytotoxicity, % at 5 µM | Sufu-KO-LIGHT cells cytotoxicity, ATP luminescence;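 active = mean cytotoxicity at 5 µM above about 25%, limit read from the data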;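 note: cells exposed to compound overnight for roughly 16 to 18 hours; plate controls were DMSO wells with cells for no effect and medium without cells for full effect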
Wnt3a counter = inhibits Wnt3a reporter, counter-screen for Gli-SUFU antagonists; shares compounds with Gli-Sufu antag; Wnt-LIGHT cells, Wnt3a-driven luciferase reporter, luminescence; inhibition, % at 6.25 µM; 2,500 tested, 20% active; AID 651995;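 active = mean inhibition above about 25%, limit read from the data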
An asterisk follows results filed as active; . = no result shown. A selection: hits, their analogues and other compounds. The true share with any hit is near 2%.

SMILES	COUP-TFII inh	Gli-Sufu antag	697 NFkB inh	GalR3 antag	Jurkat NFkB inh	Gli antag conf	Gli cytotox	Wnt3a counter
CCNC(=S)N1CCC(C(=O)c2ccc3c(c2)OCCO3)CC1	13	3	0	-3	-2	.	.	.
CC(=O)N1CCCN(C(=O)C2CCN(c3ncnc4c3sc3cccc(F)c34)CC2)CC1	7	.	.	.	.	.	.	.
O=C(NC1CCN(Cc2ccccc2)CC1)C1CCN(S(=O)(=O)c2cccc3nsnc23)CC1	2	59*	14	-5	26	19	29*	-5
CCOc1ccc(NC(=O)C(=S)NC2CCCCC2)cc1	-11	-69	-33	-4	-72	.	.	.
COC(=O)C[C@H]1CC[C@H]2[C@H](COc3ccc(NC(=O)c4cccs4)cc3C(=O)N2C)O1	1	.	.	.	.	.	.	.
COc1cc(C(=O)NC2CCCCN(Cc3cccc(C(F)(F)F)c3)C2=O)cc(OC)c1OC (stereo not given)	26	.	.	.	.	.	.	.
Cc1nn(Cc2noc(C(=O)NC3CCC(C)CC3)n2)c(C)c1Br (stereo not given)	-2	51	9	-6	3	80*	29*	1
COc1ccc2nc(C)cc(N/N=C/c3ccccc3)c2c1	.	16	-28	.	38	.	.	.
Cc1cc(=O)oc2cc(OCC(O)CN3CCc4ccccc4C3)ccc12 (stereo not given)	-7	95*	14	-6	-5	11	14	-44
O=C(NCc1ccc(C(=O)N2CCOCC2)cc1)c1cccc(Br)c1	-1	.	.	.	.	.	.	.
S=c1[nH]nc(CSCc2ccccc2Cl)n1C1CCCCC1	4	52	.	4	.	30	20	0
N#CC1=C(SCC(=O)c2ccccc2)NC2=C(C(=O)CCC2)C1c1ccco1 (stereo not given)	-29	-103	-166	-1	10	.	.	.
Cc1ccc(C(=O)N2CCCC(N(C)Cc3ccccc3)C2)s1 (stereo not given)	5	95*	-6	-6	7	23	-3	-29
Cc1ccc(-c2cc(-c3nnc(SCC(=O)NC4CCCCC4)n3N)[nH]n2)cc1	-11	.	.	.	.	.	.	.
O=C(CSC(=S)N1CCCC1)c1cc(Br)cc(Br)c1O	4	85*	-30	-5	6	9	9	-29
O=C(Nc1ccccc1Oc1cccnc1)C1CCCN(Cc2ccccc2O)C1 (stereo not given)	-1	51	3	-9	5	14	28*	-12
Cc1cc(NC(=O)CSc2nc(Cc3ccc(O)cc3)c(C)[nH]2)no1	-13	53	-13	0	-1	15	6	-18
Cc1nn(C)c(C)c1/C=C(/C(=O)C(C)(C)C)n1cncn1	12	0	-13	0	27	.	.	.
Cc1csc(N2CCCC2c2nc3cc(C(F)(F)F)ccc3n2CCOCCO)n1 (stereo not given)	10	85*	-30	-5	1	18	-1	-72
Cc1ccc(/C=C2\SC(=S)N(CCCC(=O)Nc3ccccc3C(=O)O)C2=O)cc1	15	22	32	2	14	.	.	.
CCOc1ccc(S(=O)(=O)N2CCCCC2)cc1NC(=O)c1cccnc1OCC	12	56*	20	-5	-4	28	19	-41
CCOC(=O)[C@]12CCCC=C1N(Cc1ccc(OC)cc1)C(=O)[C@@H]2CC(=O)N1CCC(c2ccccc2)CC1	-7	.	.	.	.	.	.	.
Cc1ccccc1OCc1nc2ccccc2c(=O)n1/N=C/c1ccco1	-16	93*	-20	0	-26	12	26*	-45
CCc1nnc(NC(=O)c2cc(-c3ccco3)nc3ccccc23)s1	5	61*	19	2	6	9	11	-5
Cc1ccc(NC(=O)N2CCCc3ccccc32)cc1	0	-30	10	-3	-2	.	.	.
SMILES	COUP-TFII inh	Gli-Sufu antag	697 NFkB inh	GalR3 antag	Jurkat NFkB inh	Gli antag conf	Gli cytotox	Wnt3a counter
Cn1cccc1C(=O)N1CCN(S(=O)(=O)c2ccccc2F)CC1	-13	.	.	.	.	.	.	.
CCc1c(C)nc2cc(-c3ccc(OC)c(OC)c3)nn2c1N1CCCC1	-7	54	-46	-4	-6	55*	33*	6
Cc1cc(C(=O)COc2cccnc2[N+](=O)[O-])c(C)n1Cc1ccco1	31	11	0	-5	8	.	.	.
Cc1c(C)c2c(OCC(=O)NCc3ccccn3)cc3c(c2oc1=O)CCC(C)(C)O3	-6	6	-2	-7	4	.	.	.
COc1ccc(OC)c(NC(=O)C2CCN(c3cc(-c4ccccc4)nc4ncnn34)CC2)c1	14	20	24	-2	25	.	.	.
COc1ccc(/C=C/C(=O)NC2=NCCS2)c(OC)c1	-45	.	.	.	.	.	.	.
CCN(CC)CCn1c(NCc2ccc(OC)cc2)nc2ccccc21	-6	56*	-44	-4	9	26	6	-18
CCNc1ccc(C(=O)OC(C(=O)NC(N)=O)C(C)C)cc1[N+](=O)[O-] (stereo not given)	-3	59*	1	3	7	22	-8	-6
Cc1c(NC(=O)C2CCCN(S(=O)(=O)c3ccc(F)cc3)C2)c(=O)n(-c2ccccc2)n1C (stereo not given)	6	.	.	.	.	.	.	.
CC1(C)Cc2nc3sc(C(=O)O)c(N)c3cc2CS1	.	.	22	.	-7	.	.	.
C=CCN(C)C(C#Cc1ccccc1)Cc1ccccc1 (stereo not given)	-5	.	.	.	.	.	.	.
NS(=O)(=O)c1cccc(NC(=O)CN2CCc3ccccc32)c1	-14	-4	1	1	-13	.	.	.
COc1cc(/C=C/C(=O)c2ccccc2)cc(OC)c1OC	18	.	.	.	.	.	.	.
Cc1ccc2c(C)c(C(=O)NCc3ccc(S(N)(=O)=O)cc3)oc2c1C	3	59*	-2	-6	2	28	7	12
COc1ccc2[nH]c(=O)c(CN(CC3CCCO3)C(=S)Nc3ccccc3)cc2c1 (stereo not given)	-6	15	-11	-7	-4	.	.	.
Cc1nnc(C)c2c(C)n(-c3ccccc3)c(C)c12	-11	59*	-8	-8	-2	37	14	-15
CCN(CC)C(=O)CC[C@@H]1CC[C@]2(CCCN(C(=O)c3ccco3)C2)O1	-4	.	.	.	.	.	.	.
